Hit rate of the full screen: of about 69,000 compounds, about 30 (0.04%) showed an effect of 50% or more. The sample holds strong results, similar compounds and a random draw of the others, so the mix is not that of the screen.
Target: T1, Histidine--tRNA ligase (Trypanosoma cruzi (strain CL Brener)) (UniProt Q4DA54)
T1 sequence (whole entry): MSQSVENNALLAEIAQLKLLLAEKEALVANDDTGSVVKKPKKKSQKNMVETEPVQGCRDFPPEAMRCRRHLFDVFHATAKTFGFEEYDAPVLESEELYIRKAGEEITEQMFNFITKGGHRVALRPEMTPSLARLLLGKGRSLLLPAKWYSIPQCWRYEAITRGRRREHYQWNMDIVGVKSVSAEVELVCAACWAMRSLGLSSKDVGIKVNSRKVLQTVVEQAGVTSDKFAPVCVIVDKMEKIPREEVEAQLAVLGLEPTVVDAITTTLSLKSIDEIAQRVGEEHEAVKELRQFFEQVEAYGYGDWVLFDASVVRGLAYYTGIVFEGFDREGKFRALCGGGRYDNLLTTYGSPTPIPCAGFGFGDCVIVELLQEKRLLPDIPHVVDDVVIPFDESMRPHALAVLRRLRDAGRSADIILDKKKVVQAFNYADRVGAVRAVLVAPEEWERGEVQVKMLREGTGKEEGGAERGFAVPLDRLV
Assay: Trypanosoma cruzi histidyl tRNA synthetase (Tc-HisRS)
Format: functional
Set-up: scale not given: direction of the effect not stated beside the values
Conditions: 30 µM

**Q.** Which Percent Effect does the source give for `CC(=O)N1C[C@@H]2CC[C@H](C1)N(S(=O)(=O)c1ccc(F)cc1Cl)C2` here?
**A.** 3%

**Q.** For `COCCN1CCN(Cc2nccs2)[C@H]2CS(=O)(=O)C[C@H]21`, which Percent Effect is on record?
**A.** 4.08%

**Q.** `CN(C)CCO[C@H]1CN(C(=O)c2ccc(C#N)cc2)[C@@H]2COC[C@H]12` was tested. Which Percent Effect did it give?
**A.** 15.7%

**Q.** Which Percent Effect does the source give for `Cc1ccsc1C(=O)N1C[C@@H]2CN(Cc3ccoc3)CCO[C@@H]2C1` here?
**A.** 3.87%

**Q.** With `O=C1C[C@H]2[C@@H](CCN2C(=O)Cc2cccs2)N1Cc1cccnc1` as the molecule, how does the Percent Effect read?
**A.** 0.752%

**Q.** With `Cc1ccc(C(=O)N2CC[C@@H]3[C@H]2CCC(=O)N3c2ccccc2)o1` as the molecule, how does the Percent Effect read?
**A.** 2.73%

**Q.** How did the Percent Effect turn out when `O=C(c1ccsc1)N1C[C@@H]2CCN(c3cccnc3)C[C@@H]2C1` was run?
**A.** -1.97%

**Q.** For `O=C(c1ccnnc1)N1CC[C@H]2C[C@H](c3ccncn3)O[C@@H]2C1`, which Percent Effect is on record?
**A.** 7.44%

**Q.** With `CC(=O)N1CCO[C@@H]2CN(C(=O)c3ccc4ccccc4c3)CC[C@@H]2C1` as the molecule, how does the Percent Effect read?
**A.** -5.75%

**Q.** For `O=C(O)c1cncc(Cc2ccccc2F)c1`, which Percent Effect is on record?
**A.** -0.376%

**Q.** `O=C(c1cnccn1)N1C[C@@H]2CCN(c3cccnc3)C[C@@H]2C1` was tested. Which Percent Effect did it give?
**A.** 2.96%

**Q.** With `O=S1(=O)CCN(Cc2cccnc2)[C@H]2CCN(c3ncccn3)CC[C@H]21` as the molecule, how does the Percent Effect read?
**A.** 6.95%

**Q.** Which Percent Effect does the source give for `O=C(NCc1ccccc1)[C@H]1C[C@@H]2CN(S(=O)(=O)C3CC3)C[C@H]1O2` here?
**A.** 6.01%

**Q.** With `Cn1cc(NC(=O)N2CCC2c2ccccc2)ccc1=O` (stereo not drawn) as the molecule, how does the Percent Effect read?
**A.** 22.6%

**Q.** How did the Percent Effect turn out when `Cc1cccnc1CN1CCN(CC(=O)N(C)C)[C@@H]2CS(=O)(=O)C[C@@H]21` was run?
**A.** 7.03%

**Q.** `COCCN1CCN(c2ccc3ccc(C(=O)NC4CC4)cn23)CC1` was tested. Which Percent Effect did it give?
**A.** 35%

**Q.** `CNc1nc2c(s1)C(c1ccccc1Cl)CC(=O)N2` (stereo not drawn) was tested. Which Percent Effect did it give?
**A.** 17.4%

**Q.** For `c1cc(CN2C[C@@H]3OCCN(CC4CCCO4)[C@@H]3C2)co1` (stereo partly drawn), which Percent Effect is on record?
**A.** 2.94%

**Q.** For `Cn1cc(NC(=O)N2CCCC2c2cccnc2)ccc1=O` (stereo not drawn), which Percent Effect is on record?
**A.** 38.6%

**Q.** For `Cn1nc(Cn2ccnc2)c2c1CN(c1nccs1)C2`, which Percent Effect is on record?
**A.** 66.7%

**Q.** For `COc1cccn(CC(=O)N2CCC3(CCNCC3)C2)c1=O`, which Percent Effect is on record?
**A.** 10.9%

**Q.** How did the Percent Effect turn out when `c1cnc(N2C[C@@H]3COC[C@]3(COCC3CCCC3)C2)nc1` was run?
**A.** 14.3%

**Q.** Which Percent Effect does the source give for `COc1ccc(C2CC(=O)Nc3nc(N4CCOCC4)sc32)c(OC)c1` (stereo not drawn) here?
**A.** 72%

**Q.** `Cc1ncccc1NC(=O)[C@@H]1CCO[C@@H]2CCN(c3ccccc3)C[C@@H]21` was tested. Which Percent Effect did it give?
**A.** 7.26%

**Q.** Which Percent Effect does the source give for `CN(C)C(=O)N1CCN(c2ccc3ccc(C(=O)NC4CC4)cn23)CC1` here?
**A.** 36.9%

**Q.** `Cc1cc(CN2CC[C@H]3C(=O)N(c4ccccc4)CCO[C@H]3C2)no1` was tested. Which Percent Effect did it give?
**A.** 7.1%

**Q.** With `O=C(NC1CC1)c1ccc2ccc(N3CCN(CC4CC4)CC3)n2c1` as the molecule, how does the Percent Effect read?
**A.** 45.1%

**Q.** For `CCCN1CC[C@@H]2[C@@H](CO[C@H]2CNC(=O)c2nccn2C)C1`, which Percent Effect is on record?
**A.** 3.09%

**Q.** `CCOC(=O)[C@]12CCCN(Cc3nccs3)C[C@H]1CN(S(C)(=O)=O)C2` was tested. Which Percent Effect did it give?
**A.** 6.45%

**Q.** Which Percent Effect does the source give for `Cn1cc(NC(=O)NCc2ccoc2)ccc1=O` here?
**A.** 72.7%

**Q.** `Cc1ccc(N2CCCC3(COCCN(c4nccs4)C3)C2)nn1` (stereo not drawn) was tested. Which Percent Effect did it give?
**A.** 12.4%

**Q.** Which Percent Effect does the source give for `CN1C(Cn2cccn2)C[C@@H]2CN(Cc3cnn(C)c3)CC[C@@H]21` (stereo partly drawn) here?
**A.** 7%

**Q.** Which Percent Effect does the source give for `CC(C)Cn1cncc1CNC(=O)c1cccc(CC2CCNCC2)c1` here?
**A.** 1.62%

**Q.** Which Percent Effect does the source give for `O=C1C[C@H]2[C@@H](CCN2C(=O)Cc2cccs2)N1CC1CC1` here?
**A.** 5.83%

**Q.** `COc1cccn(CC(=O)N2CCCC3(CCCCC3)C2)c1=O` was tested. Which Percent Effect did it give?
**A.** 76.2%

**Q.** Which Percent Effect does the source give for `Cc1ccccc1C(=O)N1CC[C@@H]2CN(c3ncccn3)CCO[C@@H]2C1` here?
**A.** 0.98%

**Q.** For `COc1cccn(CC(=O)N2CCCC3(CCOCC3)C2)c1=O`, which Percent Effect is on record?
**A.** 9.9%

**Q.** For `CC(C)c1nc(CNC2CCCN(c3cccnn3)C2)no1` (stereo not drawn), which Percent Effect is on record?
**A.** 50.6%

**Q.** For `CNC1CCN(C2CCN(c3ccc(-c4ccco4)cc3)CC2)CC1`, which Percent Effect is on record?
**A.** 35.3%

**Q.** Which Percent Effect does the source give for `CS(=O)(=O)N1CCN(c2ccc3ccc(C(=O)NC4CC4)cn23)CC1` here?
**A.** 52.4%

**Q.** `CCN1CCN(S(=O)(=O)N2CCc3ccccc3C2)[C@H]2CS(=O)(=O)C[C@H]21` was tested. Which Percent Effect did it give?
**A.** 1.32%

**Q.** How did the Percent Effect turn out when `CC1=CC[C@@H]2CN(C(=O)c3ccc(-c4nnn(C)n4)cc3)C[C@@H]2C1` was run?
**A.** 0.8%

**Q.** `Cn1nccc1C(=O)N1CCN(C(=O)C2CC2)[C@@H]2CS(=O)(=O)C[C@@H]21` was tested. Which Percent Effect did it give?
**A.** 4.47%

**Q.** `Cc1cc(=O)n(C)cc1NC(=O)Cc1ccc(C(F)(F)F)cc1` was tested. Which Percent Effect did it give?
**A.** 14.2%

**Q.** Which Percent Effect does the source give for `COc1cccn(CC(=O)N2CCCC3(CCCO3)CC2)c1=O` (stereo not drawn) here?
**A.** 71.3%

**Q.** For `O=C(N1CCOCC1)[C@@]12CCO[C@@H]1CCN(CC1CCCC1)C2`, which Percent Effect is on record?
**A.** 0%

**Q.** For `CN(C)C(=O)[C@H]1C[C@@H]2CN(S(=O)(=O)c3ccccc3)C[C@H]1O2`, which Percent Effect is on record?
**A.** 5.91%

**Q.** With `CCN1CC[C@@]2(C(=O)N3CCOCC3)CCN(C(=O)C(C)C)CC[C@@H]12` as the molecule, how does the Percent Effect read?
**A.** 4.85%

**Q.** How did the Percent Effect turn out when `Cc1ccc(CN2C[C@@H]3COC[C@]3(COc3ccc(C#N)cn3)C2)o1` was run?
**A.** 4.39%

**Q.** `Fc1cccc(CN2CCC(c3cc4ncccc4cn3)CC2)c1F` was tested. Which Percent Effect did it give?
**A.** 33.9%

**Q.** `CCOc1ccc(CCC(=O)N2CC[C@H]3C(=O)NCCO[C@H]3C2)cc1` was tested. Which Percent Effect did it give?
**A.** 3.45%

**Q.** Which Percent Effect does the source give for `Cc1ccc(N2CCN(C(=O)CN3C[C@@H]4CC[C@H]3C4)CC2=O)cc1` here?
**A.** 6.47%

**Q.** With `CNc1cc(-c2cccc(CN)c2)c2cc[nH]c2n1` as the molecule, how does the Percent Effect read?
**A.** 81.7%

**Q.** How did the Percent Effect turn out when `NC(=O)c1ccc(OCC(=O)N2CCCC2c2ccc[nH]2)cc1` (stereo not drawn) was run?
**A.** 9.13%

**Q.** Which Percent Effect does the source give for `CCN1CCO[C@@H]2CN(C(=O)NCc3ccccc3)CC[C@@H]2C1` here?
**A.** 1.06%

**Q.** How did the Percent Effect turn out when `COc1cccc(-c2ncc(CN3CC[C@H]4CC[C@@H](C3)N4)s2)c1` was run?
**A.** 7.88%

**Q.** For `NC1CCN(C2CCN(c3ccc(-c4ccco4)cc3)CC2)CC1`, which Percent Effect is on record?
**A.** 43.5%

**Q.** Which Percent Effect does the source give for `Cc1cccc(C(=O)N2C[C@H](NS(C)(=O)=O)[C@@H]3OCCC[C@@H]32)n1` here?
**A.** 12.6%

**Q.** Which Percent Effect does the source give for `O=C(NC1CC1)N1C[C@H]2CN(Cc3cccc(F)c3)C(=O)[C@H]2C1` here?
**A.** 5.88%

**Q.** `c1cnc(N2CCC3(CC2)CN(CC2CC2)c2ccccc23)nc1` was tested. Which Percent Effect did it give?
**A.** 66.2%

**Q.** With `O=C(Cn1c(=O)nc2n1C(=O)N(c1ccccc1)C2)NC1CCCCC1` as the molecule, how does the Percent Effect read?
**A.** 6.06%

**Q.** With `Cc1ccnc(OC[C@@]23CCO[C@@H]2CCN(c2ncccn2)C3)n1` as the molecule, how does the Percent Effect read?
**A.** 9.2%

**Q.** Which Percent Effect does the source give for `O=C1CC[C@@H]2[C@@H](CCN2C(=O)C2CCOCC2)N1CC1CC1` here?
**A.** 0%

— ChEMBL document CHEMBL3988442, “University of Dundee, Small-Polar-MMV Screening Library” (2021)
